# The list is not random: actives were taken first. Their share in the collection is about 1.1%.
# OPRM1-OPRD1 ag – OPRM1-OPRD1 heterodimerization agonism; P35372+P41143; cells, luminescence; activation, % at 9.3 µM; actives 0.3% (n = 340,000); in the data active = activation above about 18%;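 also: 0% = vehicle-treated cells and 100% = reference agonist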
# Target sequence (P35372 whole entry, looked up): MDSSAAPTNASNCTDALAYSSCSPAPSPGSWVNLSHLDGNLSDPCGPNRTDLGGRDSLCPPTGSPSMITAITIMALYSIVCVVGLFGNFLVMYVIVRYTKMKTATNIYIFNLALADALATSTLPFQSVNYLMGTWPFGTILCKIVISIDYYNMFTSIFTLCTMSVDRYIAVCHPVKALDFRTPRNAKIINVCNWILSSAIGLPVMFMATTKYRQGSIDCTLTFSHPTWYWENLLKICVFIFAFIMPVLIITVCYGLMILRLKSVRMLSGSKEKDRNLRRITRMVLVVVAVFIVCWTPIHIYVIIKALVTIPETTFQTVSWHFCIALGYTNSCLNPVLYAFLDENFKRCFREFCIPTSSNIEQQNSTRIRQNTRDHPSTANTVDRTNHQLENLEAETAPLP
# Target sequence (P41143 whole entry, looked up): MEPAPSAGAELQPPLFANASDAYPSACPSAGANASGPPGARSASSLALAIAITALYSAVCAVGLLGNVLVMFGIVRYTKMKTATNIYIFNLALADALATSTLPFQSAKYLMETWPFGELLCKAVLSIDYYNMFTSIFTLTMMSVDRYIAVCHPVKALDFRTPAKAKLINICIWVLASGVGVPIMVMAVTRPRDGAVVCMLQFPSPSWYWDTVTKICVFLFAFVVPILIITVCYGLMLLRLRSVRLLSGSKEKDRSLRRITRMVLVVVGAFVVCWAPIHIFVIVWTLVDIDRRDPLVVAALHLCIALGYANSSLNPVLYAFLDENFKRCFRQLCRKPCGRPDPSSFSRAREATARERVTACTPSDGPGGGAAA
# HTR5A ag ctr – counter-screen for OPRM1-OPRD1 agonists: human HTR5A agonism | HTR5A agonist assay, luminescence, cell-based | activation, % at 9.3 µM | actives 0.61% (n = 340,000) | AID 504692; in the data active = activation mostly above about 9.5%, no sharp cut-off; inactive = mostly below about 7.6%;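 also: 0% = cells with vehicle only and 100% = reference agonist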
# OPRM1-OPRD1 inv – inverse agonist of human OPRM1-OPRD1 heterodimerization; actives 0.21% (n = 340,000); inhibition, % at 9.3 µM; P35372+P41143; cell-based MOR-DOR heterodimer luminescence, inverse agonism; in the data active = inhibition above about 22%, passing the limit was not always enough;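 also: 0% = cells with DMSO and 100% = wells without cells with DMSO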
# HTR5A inv ctr – inverse agonist of human HTR5A in OPRM1-OPRD1 counter-screen; P47898; HTR5A cell line, luminescence, inverse agonism; inhibition, % at 9.3 µM; actives 0.083% (n = 340,000); AID 504634; in the data active = inhibition mostly above about 23%, no sharp cut-off; inactive = mostly below about 18%;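 also: 0% = cells with DMSO and 100% = no-cell wells with DMSO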
# Starred values were filed as active, the others as inactive; i = inactive.
SMILES,OPRM1-OPRD1 ag,HTR5A ag ctr,OPRM1-OPRD1 inv,HTR5A inv ctr
Cc1ccc(C(=O)CNc2ccccc2C)cc1,-7.0,0.2,36.8,-12.3
Cc1ccc(S(=O)(=O)N(C(=N)N)c2nc(N(C)C)nc(N(C)C)n2)cc1,-1.1,3.9,5.8,-14.2
Cc1cccc(/C=N/NC(=O)c2ccc(NC(=O)c3ccc(Cl)cc3)cc2)n1,6.8,2.8,-36.1,-2.6
Cc1ccc2cc(NC(=O)c3cccc(F)c3)ccc2n1,-0.2,5.4,0.9,-31.1
O=C(c1cccc(C(F)(F)F)c1)C1CCCN(Cc2cccc(OCCO)c2)C1 (stereo not drawn),2.0,12.7*,-10.4,-33.2
Cc1cc(C(=O)CCl)c(C)n1CCc1ccc(Cl)cc1,18.9*,16.7*,-94.1,-6.2
Cc1cccc2c1N(CCCOc1ccc(C(C)(C)C)cc1)C(=O)C2=O,-5.1,4.7,30.2*,-13.6
CCN(CC)CCNCc1cc(Cl)c(OCC(=O)Nc2ccccc2)c(OC)c1,-0.1,0.2,0.8,4.1
CCn1c(NCc2ccccn2)nc2c1c(=O)n(C)c(=O)n2C,-2.2,13.9*,11.3,4.0
CCN(c1ccccc1)S(=O)(=O)c1ccc(C(=O)NCC(c2cccs2)N(C)C)cc1 (stereo not drawn),-1.2,-2.5,5.7,6.2
CC(C)(C)NCCC(O)c1cc(C(F)(F)F)nc2c(C(F)(F)F)cccc12 (stereo not drawn),10.2,0.4,-52.5,-1.5
CCOC(=O)c1c(O)cc(C)cc1Nc1ccccc1,4.6,1.1,-23.4,-3.9
CC(C)(C)c1cc(CCC(=O)NN)cc(C(C)(C)C)c1O,-0.3,12.0*,1.4,3.0
CCOc1ccc(N=Cc2ccccc2O)cc1,-0.5,-0.7,2.7,3.0
CCn1c(CC(=O)Nc2ccccc2C)nnc1SCC(=O)NC1CCCC1,-2.7,8.2,14.6,-22.0
Cc1cc(-c2nn(-c3ccccc3F)cc2CNCCc2cnc[nH]2)c(C)s1,143.6*,-3.1,i,-8.8
CC1CCCCC1NC(=S)Nc1cccc(S(=O)(=O)N(C)C)c1 (stereo not drawn),1.3,10.9*,-7.0,18.7
CCOc1ccc(N2CC(C(=O)NNC(=O)c3ccc(Br)cc3)CC2=O)cc1 (stereo not drawn),-1.2,1.6,6.5,-4.0
CCOC(=O)CC(=O)CSc1nc(-c2ccc3c(c2)OCO3)cc(C(F)(F)F)c1C#N,-1.2,2.0,6.2,-6.4
O=C(NCCCc1ccccc1)C(=O)NCC1OCCN1S(=O)(=O)c1cc(F)ccc1F (stereo not drawn),-3.3,1.9,17.2,9.7
O=C(Nc1ncn[nH]1)C(F)(F)C(F)F,-0.7,-1.3,4.1,4.6
Cc1cc([N+](=O)[O-])ccc1NC(=O)c1csc(C)c1C,-0.3,13.3*,1.5,-0.8
O=C1[C@@H](Oc2ccccc2)[C@@H](c2cccnc2)N1c1ccccc1,-3.5,-1.2,17.2,4.5
COc1ccc(C(C(=O)NC2CCCCC2)N(C(=O)CCl)c2ccc(Cl)cc2)cc1 (stereo not drawn),89.3*,65.7*,-478.5,-105.7
O=C(CSc1nc2c([nH]c3ccccc32)c(=O)n1-c1ccccc1F)NCC1CCCO1 (stereo not drawn),-12.1,-17.9,62.9*,59.8*
SMILES,OPRM1-OPRD1 ag,HTR5A ag ctr,OPRM1-OPRD1 inv,HTR5A inv ctr
CN(Cc1ccccc1)C(=O)C1CCN(S(=O)(=O)c2cc([N+](=O)[O-])ccc2Cl)CC1,12.8,13.4*,-63.1,-32.1
O=C(CN1C(=O)NC2(CCCC2)C1=O)N1CCN(S(=O)(=O)c2ccccc2[N+](=O)[O-])CC1,0.9,9.5*,-5.7,-7.3
COc1ccc(/C=N/NC(=O)C(C)Sc2ccccn2)cc1[N+](=O)[O-] (stereo not drawn),-3.1,10.9*,16.0,22.2
O=C(CC1C[C@H](C(=O)N2CCOCC2)[C@@]2(CCC3CCCC3)c3[nH]c4ccccc4c3CCN2C1=O)NCc1cccc(C(F)(F)F)c1 (stereo partly drawn),2.7,0.8,-12.8,-2.9
COc1cccc(COC(=O)Cc2ccc(S(=O)(=O)N3CCOCC3)s2)c1OC,-1.2,-5.8,5.1,14.1
CN(c1ccccc1)S(=O)(=O)c1ccc(C(=O)NCc2ccccc2F)cc1,-4.0,1.2,15.1,-1.0
CC(C)CN1C(Nc2ccccc2)=NC[C@@H]1C,-2.8,-1.2,12.9,-18.2
CCCNS(=O)(=O)c1ccc(OCC(=O)Nc2ccc3c(c2)OCCO3)c(C)c1,1.7,9.6*,-10.9,3.3
O=C1OCc2cccc3cccc1c23,-0.2,-0.6,1.3,-6.2
CCC1Nc2ncnc(N3CCOCC3)c2N(Cc2ccc(OC)cc2)C1=O (stereo not drawn),-2.8,3.1,15.4,-3.6
CCN1CCN(C(CNS(=O)(=O)c2ccc(Br)cc2)c2cccnc2)CC1 (stereo not drawn),-2.6,12.5*,13.9,8.0
COc1cc2c(cc1OC)C(c1ccc(-c3cc(Cl)ccc3Cl)o1)=NCC2,1.3,-1.6,-7.5,-21.4
CCCSc1cc(NCCOC(=O)CCC)c([N+](=O)[O-])c2nonc12,-1.6,0.9,9.2,-25.2
O=C(CSc1nc(-c2ccccc2)cs1)Nc1nccs1,12.9,10.8*,-70.0,-27.4
O=C(CNC(=O)c1ccco1)NCC(=O)OCC(=O)c1ccc(Cl)c([N+](=O)[O-])c1,-18.2,-10.2,94.2*,43.1*
CCCNC(=O)CS(=O)(=O)Cc1nc(-c2cccc(OC)c2)oc1C,0.2,13.0*,-0.9,-2.8
CCC(C)NC(=O)c1cc(-c2ccc(OC)cc2)on1 (stereo not drawn),-0.1,-1.0,0.7,-29.6
O=C(CN1CCN(CCC(=O)Nc2ccccc2F)CC1)Nc1ccc(Cl)cc1,-1.9,13.1*,9.6,-28.8
CS(=O)(=O)c1ncc(Cl)c(C(=O)Nc2ccc3ccccc3c2)n1,-7.9,-5.2,57.0*,18.4
O=C(CCl)N(c1ccccc1)c1c[nH]c2ccccc12,38.9*,40.0*,-194.8,-103.1
COc1ccc(CNC(=O)CN2C(=O)C(C)N(c3ccc(C)cc3)C2=O)cc1 (stereo not drawn),-1.4,11.8*,8.4,-8.4
COCCN(C(=O)COC(=O)CSc1ccccc1)c1c(N)n(Cc2ccccc2)c(=O)[nH]c1=O,-2.2,-1.2,11.3,3.3
COc1cccc(C(=O)/C=C/c2ccc(OCC#N)c(OC)c2)c1,-3.0,-3.6,15.8,-11.0
CC(c1ccccc1)C1CC(=O)N(c2ccccc2)C1=O (stereo not drawn),-6.9,-12.3,35.4*,36.1*
CCCCOC(=O)Cn1c(-c2ccccc2)nc2ccccc2c1=O,3.2,-2.1,-18.1,7.1
SMILES,OPRM1-OPRD1 ag,HTR5A ag ctr,OPRM1-OPRD1 inv,HTR5A inv ctr
COc1cccc(C(=O)NCCNC(=O)c2ccc(C)nc2)c1,0.8,-2.5,-4.8,-8.1
CC1CCN(S(=O)(=O)c2nnc(NC(=O)c3cccc(Cl)c3)s2)CC1,-1.4,1.2,8.1,-8.8
COc1ccc(SCCCn2c(=O)c3c(ncn3C)n(C)c2=O)cc1,-1.6,-7.2,9.7,4.3
O=C(Oc1ccc(/C=N/NC(=O)c2ccccn2)cc1)c1cccc(F)c1,-3.5,-1.6,18.8,-9.2
N#Cc1c(-c2ccccc2)cc(-c2ccccc2)nc1SCc1nnc(-c2ccccc2)o1,1.0,12.6*,-5.6,2.7
O=C(N/N=C/c1ccccc1OC(F)F)c1cc(-c2ccncc2)nc2ccccc12,1.4,12.4*,-7.0,-3.2
